Results published in PubChem BioAssay AID1159580 (chemical genetic matrix, 2015).
Where “and” joins values, the source holds several entries; their conditions need not be identical. Identical values can stand only once. Among all 5,500 compounds or so, about 2,000 (36%) were called active. Another 18% or so got no clear call; they are omitted. Cut-off read from the data, not from the text of the source: active = normalized growth mostly below about 0.91 (no sharp cut-off); inconclusive = no clear call, values can overlap the other calls; inactive = mostly above about 0.92. Some of the results follow.

Assay: chemical genetic growth profiling, strain panel (AID 1159580);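 note: tested at 20 µM; growth read once vehicle control cultures reached saturation at 30 °C; 1 = growth at the plate median or of vehicle wells; lower values mean less growth of the strain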
Conditions: S. cerevisiae deletion strains, growth OD

Measured: normalized growth

CC(Cc1ccc(O)c(O)c1)(NN)C(=O)O (stereo not drawn)
inactive: locus YAL021C, strain ccr4, hits give low values 1 | locus YAL026C, strain drs2, hits give low values 1 | locus YAL030W, strain snc1, hits give low values 0.997 | locus YBL061C, strain skt5, hits give low values 1.01 | locus YBR009C, strain hhf1, hits give low values 0.982 | locus YBR021W, strain FUR4, hits give low values 1.01 | locus YBR023C, strain chs3, hits give low values 0.976 | locus YBR171W, strain sec66, hits give low values 1.01 | locus YBR229C, strain ROT2, hits give low values 1 | locus YBR231C, strain swc5, hits give low values 0.997 | locus YBR279W, strain paf1, hits give low values 0.988 | locus YCL011C, strain gbp2, hits give low values 1.02 | locus YCL016C, strain dcc1, hits give low values 1.01 | locus YCL029C, strain bik1, hits give low values 1.02 | locus YCL069W, strain vba3, hits give low values 1 | locus YCR088W, strain abp1, hits give low values 1 | locus YDL005C, strain med2, hits give low values 1 | locus YDL035C, strain GPR1, hits give low values 1 | locus YDL040C, strain nat1, hits give low values 1 | locus YDL074C, strain BRE1, hits give low values 0.972 | locus YDL101C, strain DUN1, hits give low values 1.02 | locus YDL134C, strain PPH21, hits give low values 1.04 | locus YDL185W, strain tfp1, hits give low values 0.989 | locus YDL192W, strain arf1, hits give low values 1.01 | locus YDR001C, strain nth1, hits give low values 0.994 | locus YDR069C, strain doa4, hits give low values 0.99 | locus YDR101C, strain arx1, hits give low values 1 | locus YDR137W, strain rgp1, hits give low values 1.04 | locus YDR159W, strain sac3, hits give low values 1 | locus YDR162C, strain NBP2, hits give low values 1.01 | locus YDR195W, strain ref2 0.972 | locus YDR297W, strain sur2, hits give low values 1 | locus YDR318W, strain mcm21, hits give low values 1.01 | locus YDR334W, strain swr1, hits give low values 0.999 | locus YDR335W, strain msn5, hits give low values 0.982 | locus YDR388W, hits give low values 1.01 | locus YDR392W, strain spt3, hits give low values 0.985 | locus YDR502C, strain sam2, hits give low values 1.01 | locus YEL003W, strain gim4, hits give low values 0.991 | locus YEL037C, strain rad23, hits give low values 1.02 | locus YEL061C, strain CIN8 (second series), hits give low values 0.999 | locus YEL061C, strain CIN8, hits give low values 1.01 | locus YER015W, strain faa2, hits give low values 0.984 | locus YER016W, strain bim1, hits give low values 1.01 | locus YER110C, hits give low values 1.02 | locus YER111C, strain swi4, hits give low values 1.01 | locus YER155C, strain BEM2 (second series), hits give low values 1.01 | locus YER155C, strain BEM2, hits give low values 0.999 | locus YER167W, strain BCK2, hits give low values 1.01 | locus YFR010W, strain ubp6, hits give low values 0.986 | locus YGL078C, strain dbp3, hits give low values 0.979 | locus YGL086W, strain mad1, hits give low values 1.02 | locus YGL167C, strain pmr1, hits give low values 1 | locus YGL173C, strain kem1, hits give low values 1.03 | locus YGL227W, strain vid30, hits give low values 0.989 | locus YGL240W, strain doc1, hits give low values 1 | locus YGL248W, strain PDE1, hits give low values 0.991 | locus YGL253W, strain hxk2, hits give low values 0.997 | locus YGR078C, strain PAC10, hits give low values 0.966 | locus YGR135W, strain pre9, hits give low values 1.01 | locus YGR229C, strain SMI1, hits give low values 0.992 | locus YGR252W, strain gcn5, hits give low values 1.01 | locus YHR013C, strain ard1, hits give low values 1.04 | locus YHR027C, strain rpn1, hits give low values 0.995 | locus YHR030C, strain SLT2, hits give low values 0.997 and 0.958 | locus YHR079C, strain IRE1 (second series), hits give low values 1.02 | locus YHR079C, strain IRE1, hits give low values 0.961 | locus YHR094C, strain hxt1, hits give low values 1.01 | locus YHR129C, strain ARP1, hits give low values 1.01 | locus YHR142W, strain chs7, hits give low values 1.02 | locus YHR200W, strain rpn10, hits give low values 1.01 | locus YIL066C, strain RNR3, hits give low values 0.965 | locus YIL073C, strain SPO22, hits give low values 1.14 | locus YIL125W, strain kgd1, hits give low values 1 | locus YIR030C, strain dcg1, hits give low values 1.01 | locus YJL092W, strain hpr5, hits give low values 0.997 | locus YJL095W, strain BCK1 (second series), hits give low values 0.996 | locus YJL095W, strain BCK1, hits give low values 1 and 0.954 | locus YJL115W, strain asf1, hits give low values 0.983 | locus YJL129C, strain trk1, hits give low values 1.02 | locus YJL134W, strain LCB3, hits give low values 1 | locus YJL154C, strain vps35, hits give low values 1.01 | locus YJL164C, strain tpk1, hits give low values 1.01 | locus YJL166W, strain qcr8, hits give low values 1.02 | locus YJL168C, strain set2, hits give low values 1.01 | locus YJL187C, strain SWE1 (second series), hits give low values 1 | locus YJR043C, strain POL32, hits give low values 1.01 | locus YJR066W, strain TOR1, hits give low values 0.936
